Test results: the supplement of paper PMC10646978
± gives the standard deviation.

Assays:
Details in all cases: modulator concentration 10 µM
[1] = test system: RAW-Dual (murine macrophage reporter line); assay: NF-kB reporter (SEAP) activity fold change vs agonist alone; higher = enhanced NF-kB activity
Summary of the method: (§1)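 Compound reached 10 μM final in each well by pin transfer, onto RAW-Dual murine macrophage reporter cells seeded at 50 000 per well in 384-well plates. After 1 hour at 37 °C, the cells were stimulated overnight with a PRR agonist. SEAP in the supernatant was read with QUANTI-Blue at 620 nm absorbance for NF-κB, and Lucia luciferase was read with QUANTI-Luc luminescence for IRF. Each signal was turned into fold change against the mean agonist-only control on the same plate, and two replicate plates were averaged with propagated errors.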

[2] = test system: RAW-Dual (murine macrophage reporter line); assay: IRF reporter (Lucia luciferase) activity fold change vs agonist alone; higher = enhanced IRF activity
Summary of the method: as §1

[3] = test system: RAW-Dual (murine macrophage reporter line); assay: viability score (confluency relative to resting cells, overnight) (fraction); higher = more viable, active = viable (0.7 or more)
Summary of the method: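 Compound was added at a final 10 μM to RAW-Dual macrophages in 384-well plates and left overnight. Confluency was imaged with IncuCyte, and two masks were generated in IncuCyte software over all imaged wells. Each viability score is confluency relative to resting cells, and a compound met the cutoff only when both masks were above 70% of resting cells.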

[4] = agonist: CpG ODN 1826 0.5 ug/mL

SMILES | NF-kB reporter [1, 4] | NF-kB reporter ([1]; agonist: LPS 0.1 ug/mL) | NF-kB reporter ([1]; agonist: MPLA […]) | IRF reporter ([2]; agonist: 3'3'-cGAMP 10 ug/mL) | IRF reporter ([2]; agonist: LPS 0.1 ug/mL) | IRF reporter ([2]; agonist: MPLA […]) | viability score [3]
COC(CNC(=O)c1cccc(Br)c1)c1ccccc1C (stereo not given) | 0.649 ± 0.056 | 0.999 ± 0.097 | 0.873 ± 0.04 | 0.832 ± 0.032 | 0.96 ± 0.1 | 0.901 ± 0.21 | 1 (active)
O=C(O)c1ccc(NCn2nnc3ccccc32)cc1 | 1.05 ± 0.1 | 0.928 ± 0.12 | 1.03 ± 0.097 | 1 ± 0.032 | 1.37 ± 0.27 | 1.51 ± 0.23 | 1 (active)
C[C@]1(O)C[C@@H](c2nc(-c3ccc4ccc(-c5ccccc5)nc4c3)c3c(N)nccn32)C1 | 0.797 ± 0.04 | 1.26 ± 0.1 | 0.899 ± 0.08 | 0.593 ± 0.055 | 0.971 ± 0.072 | 0.958 ± 0.17 | 1 (active)
C=C1C(=O)OC2C1CCC(C)=CCCC1(C)OC21 (stereo not given) | 0.0586 ± 0.0046 | 0.0442 ± 0.0037 | 0.0844 ± 0.008 | 0.0346 ± 0.011 | 0.025 ± 0.0055 | 0.0274 ± 0.0061 | 0.253 (inactive)
Cc1cc(C(=O)Nc2ccccc2S(C)(=O)=O)no1 | 1.17 ± 0.069 | 1.04 ± 0.08 | 0.992 ± 0.055 | 0.995 ± 0.056 | 1.04 ± 0.05 | 1.06 ± 0.15 | 1 (active)
Cc1ccsc1C(=CCCN1CCC[C@@H](C(=O)O)C1)c1sccc1C | 1.06 ± 0.084 | 1.06 ± 0.053 | 0.972 ± 0.033 | 0.857 ± 0.056 | 0.961 ± 0.05 | 0.732 ± 0.082 | 0.997 (active)
COC(=O)C1=C(C)NC(=O)NC1c1ccc(Cl)c(Cl)c1 (stereo not given) | 0.979 ± 0.11 | 1.03 ± 0.067 | 0.951 ± 0.04 | 0.992 ± 0.16 | 1.05 ± 0.1 | 0.964 ± 0.24 | 1 (active)
NCC(O)(c1ccc(Cl)cc1)c1ccc(Cl)cc1 | 0.85 ± 0.14 | 1.12 ± 0.12 | 1.03 ± 0.11 | 1.01 ± 0.036 | 1.32 ± 0.25 | 1.41 ± 0.22 | 0.996 (active)
CCCc1nc2ccccc2n1C(=O)C=CC(=O)O | 0.789 ± 0.061 | 0.833 ± 0.06 | 1.13 ± 0.17 | 0.981 ± 0.046 | 1.46 ± 0.12 | 1.59 ± 0.16 | 1 (active)
CN(C)CCOC(c1ccc(Cl)cc1)c1ccccn1.O=C(O)/C=C\C(=O)O (stereo not given) | 0.87 ± 0.12 | 1.14 ± 0.19 | 0.954 ± 0.073 | 0.752 ± 0.03 | 1.36 ± 0.27 | 1.15 ± 0.12 | 1 (active)
C=CCNC(=O)c1cccc(Br)c1 | 0.781 ± 0.061 | 0.962 ± 0.18 | 0.982 ± 0.097 | 0.933 ± 0.044 | 1.11 ± 0.19 | 1.09 ± 0.24 | 1.03 (active)
COc1ccc2c(c1)c(CC(=O)O)c(C)n2C(=O)c1ccc(Cl)cc1 | 1.23 ± 0.21 | 1.06 ± 0.16 | 0.951 ± 0.054 | 1.05 ± 0.034 | 1.25 ± 0.14 | 1.29 ± 0.1 | 1 (active)
O=c1cccnn1CC1CN(c2ncc(Br)cn2)C1 | 1.04 ± 0.32 | 1.08 ± 0.072 | 1.07 ± 0.096 | 0.964 ± 0.044 | 0.966 ± 0.17 | 1.05 ± 0.23 | 1 (active)
Cl.O[C@@H](c1cc(C(F)(F)F)nc2c(C(F)(F)F)cccc12)[C@H]1CCCCN1 | 0.671 ± 0.091 | 0.59 ± 0.044 | 1.05 ± 0.071 | 0.504 ± 0.066 | 1.04 ± 0.096 | 2.25 ± 0.17 | 0.137 (inactive)
CC(C)(C)NCC(=O)Nc1ccc(S(N)(=O)=O)cc1 | 0.762 ± 0.061 | 0.821 ± 0.064 | 1.06 ± 0.091 | 1.02 ± 0.049 | 1.52 ± 0.098 | 1.7 ± 0.2 | 0.997 (active)
CC(N)C12CC3CC(CC(C3)C1)C2 (stereo not given) | 0.979 ± 0.045 | 0.933 ± 0.14 | 1.06 ± 0.058 | 1.02 ± 0.056 | 1.12 ± 0.2 | 1.24 ± 0.37 | 1.01 (active)
O=c1n(CCNS(=O)(=O)Cc2ccccc2)nc(C2CC2)n1-c1ccccc1 | 1.03 ± 0.052 | 1.08 ± 0.09 | 1.1 ± 0.074 | 1.03 ± 0.063 | 1.26 ± 0.08 | 1.22 ± 0.1 | 1.01 (active)
COc1cccc(-c2nnc(NC(=O)C3CC3)o2)c1 | 1.21 ± 0.071 | 0.987 ± 0.096 | 0.999 ± 0.037 | 0.95 ± 0.055 | 1.04 ± 0.057 | 1.11 ± 0.12 | 1 (active)
COc1ccc(NC(=O)Cc2cn(Cc3ccccc3)c3ccccc23)cc1OC | 0.629 ± 0.035 | 1.2 ± 0.096 | 1.57 ± 0.13 | 0.701 ± 0.032 | 1.24 ± 0.27 | 1.39 ± 0.4 | 0.96 (active)
NC(=O)NO | 1.31 ± 0.18 | 1.21 ± 0.29 | 0.96 ± 0.057 | 0.905 ± 0.028 | 1.44 ± 0.26 | 1.09 ± 0.084 | 1 (active)
O=C(NCC1(O)Cc2ccccc2C1)c1cccc(Br)c1 | 1.09 ± 0.055 | 1.02 ± 0.093 | 1.03 ± 0.15 | 1.05 ± 0.069 | 1.2 ± 0.11 | 1.32 ± 0.1 | 0.677 (inactive)
Cc1cccc(C(=O)N2N=C(C3CCCCC3)CC2(O)C(F)(F)F)c1O (stereo not given) | 0.735 ± 0.057 | 0.839 ± 0.064 | 0.955 ± 0.089 | 0.939 ± 0.046 | 1.4 ± 0.093 | 1.52 ± 0.14 | 1.01 (active)
O=C(CSc1nc2c(c(=O)n1-c1ccccc1)SCC2)N1CCN(c2ccccc2)CC1 | 0.985 ± 0.08 | 1.09 ± 0.057 | 1.14 ± 0.036 | 1.15 ± 0.081 | 0.879 ± 0.046 | 0.953 ± 0.076 | 1 (active)
O=c1oc2ccccc2c(O)c1Cc1c(O)c2ccccc2oc1=O | 1.06 ± 0.089 | 0.972 ± 0.061 | 1.03 ± 0.051 | 1.06 ± 0.12 | 0.916 ± 0.048 | 0.844 ± 0.07 | 0.997 (active)
O=C(Nc1cc(C(F)(F)F)cc(C(F)(F)F)c1)c1cc(Br)ccc1Cl | 0.966 ± 0.11 | 1.02 ± 0.066 | 0.912 ± 0.059 | 0.693 ± 0.043 | 1.52 ± 0.2 | 1.05 ± 0.2 | 1.01 (active)
